Reference: PubChem BioAssay (EPA / NIEHS)
Calls of active or inactive are those of the source. The calls were made as follows: active = hit-call score of the fitted dose curve at least 0.9, where 1 is the maximum; inactive = score below 0.9.

Columns and labels:
Settings in all cases: mRNA level, 48 h; actives raise or lower the signal
[1] = read-out: 3-Hydroxy-3-Methylglutaryl-CoA Synthase 2 (HMGCS2), HMGCS2 (gene 3158); test: LTEA_HepaRG_HMGCS2: Life Technologies and Expression Analysis (LTEA) Assay for 3-Hydroxy-3-Methylglutaryl-CoA Synthase 2 (HMGCS2) using HepaRG (AID 2283504)
How it was run: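 Differentiated human HepaRG cells were exposed in duplicate for 48 h in serum-free induction medium to eight concentrations (top 100 uM, half-log steps, 0.5% DMSO). HMGCS2 mRNA was quantified by TaqMan qRT-PCR, normalised to ACTB, GAPDH and POLR2A, then fitted bidirectionally against DMSO.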

HGF (gene 3082) = test: LTEA_HepaRG_HGF: Life Technologies and Expression Analysis (LTEA) Assay for Hepatocyte Growth Facto (HGF) using HepaRG (AID 2283505)
How it was run: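 Differentiated human HepaRG cells in serum-free induction medium were exposed in duplicate for 48 h to eight concentrations (top 100 uM, half-log steps, 0.5% DMSO). HGF mRNA was quantified by qRT-PCR, normalized to ACTB, GAPDH and POLR2A.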

[2] = read-out: Insulin Like Growth Factor 1 (IGF1), IGF1 (gene 3479); test: LTEA_HepaRG_IGF1: Life Technologies and Expression Analysis (LTEA) Assay for Insulin Like Growth Factor 1 (IGF1) using HepaRG (AID 2283506)
How it was run: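 qRT-PCR readout of IGF1 mRNA, normalized to three housekeeping genes, after 48 h chemical exposure of HepaRG cells. Concentrations: 8-point half-log series, top 100 uM, 0.5% DMSO vehicle. Gain or loss fitted against DMSO baseline.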

[3] = read-out: Intercellular Adhesion Molecule 1 (ICAM1), ICAM1 (gene 3383); test: LTEA_HepaRG_ICAM1: Life Technologies and Expression Analysis (LTEA) Assay for Intercellular Adhesion Molecule 1 (ICAM1) using HepaRG (AID 2283507)
How it was run: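 Differentiated HepaRG cells in serum-free induction medium were exposed in duplicate for 48 h to eight half-log concentrations up to 100 uM in 0.5% DMSO. Transcript levels were measured by qRT-PCR normalized to ACTB, GAPDH and POLR2A; bidirectional fits relative to DMSO.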

[4] = read-out: Insulin-like growth factor-binding protein 1 (IGFBP1), IGFBP1 (gene 3484); test: LTEA_HepaRG_IGFBP1: Life Technologies and Expression Analysis (LTEA) Assay for Insulin-like growth factor-binding protein 1 (IGFBP1) using HepaRG (AID 2283508)
How it was run: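 Differentiated human HepaRG cells in serum-free induction medium were exposed in duplicate for 48 h to eight concentrations, top 100 uM with half-log dilutions, in 0.5% DMSO. Transcript levels came from qRT-PCR normalised to ACTB, GAPDH and POLR2A, fitted bidirectionally against DMSO.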

[5] = read-out: Interleukin 6 (IL6), IL6 (gene 3569); test: LTEA_HepaRG_IL6: Life Technologies and Expression Analysis (LTEA) Assay for Interleukin 6 (IL6) using HepaRG (AID 2283509)
How it was run: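 Transcript levels, normalized to three housekeeping genes, were quantified by qRT-PCR after 48 h chemical treatment of HepaRG cells. Eight-point half-log series from 100 uM in 0.5% DMSO, duplicates. Fitted both directions against DMSO baseline.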

[6] = read-out: Interleukin 6 Receptor (IL6R), IL6R (gene 3570); test: LTEA_HepaRG_IL6R: Life Technologies and Expression Analysis (LTEA) Assay for Interleukin 6 Receptor (IL6R) using HepaRG (AID 2283510)
How it was run: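 HepaRG, 48 h exposure, 8-pt half-log series, top 100 uM, 0.5% DMSO vehicle, duplicates. Read-out: TaqMan qRT-PCR of IL6R transcript, housekeeping-gene normalized. Gain or loss fitted relative to DMSO baseline.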

[7] = read-out: Potassium channel subfamily K member 1 (KCNK1), KCNK1 (gene 3775); test: LTEA_HepaRG_KCNK1: Life Technologies and Expression Analysis (LTEA) Assay for Potassium channel subfamily K member 1 (KCNK1) using HepaRG (AID 2283511)
How it was run: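 KCNK1 transcript measured by TaqMan qRT-PCR against three housekeeping genes, after HepaRG cells were treated 48 h with eight half-log concentrations (top 100 uM, 0.5% DMSO). Curves fitted bidirectionally relative to vehicle.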

[8] = read-out: Keratin 19 (KRT19), KRT19 (gene 3880); test: LTEA_HepaRG_KRT19: Life Technologies and Expression Analysis (LTEA) Assay for Keratin 19 (KRT19) using HepaRG (AID 2283512)
How it was run: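 Differentiated human HepaRG cells, plated 48 h, were exposed in duplicate for 48 h in serum-free induction medium to eight half-log concentrations up to 100 uM in 0.5% DMSO. KRT19 mRNA was quantified by qRT-PCR, normalized to ACTB, GAPDH and POLR2A, and fitted bidirectionally versus DMSO.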

[9] = read-out: JUN Transcription Factor, JUN (gene 3725); test: LTEA_HepaRG_JUN: Life Technologies and Expression Analysis (LTEA) Assay for JUN Transcription Factor using HepaRG (AID 2283513)
How it was run: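 HepaRG, 48 h exposure, 8-pt half-log series top 100 uM, 0.5% DMSO, duplicate. JUN mRNA by qRT-PCR (Fluidigm), housekeeping-normalized (ACTB/GAPDH/POLR2A); bidirectional curve fit vs DMSO baseline.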

[10] = read-out: Lipase C (LIPC), LIPC (gene 3990); test: LTEA_HepaRG_LIPC: Life Technologies and Expression Analysis (LTEA) Assay for Lipase C (LIPC) using HepaRG (AID 2283514)
How it was run: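 LIPC expression was quantified by qRT-PCR against three housekeeping genes (ACTB, GAPDH, POLR2A). Differentiated human HepaRG cells received eight half-log doses (top 100 uM, 0.5% DMSO) in duplicate for 48 h; fitting bidirectional relative to DMSO.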

[11] = read-out: Lipoprotein lipase (LPL), LPL (gene 4023); test: LTEA_HepaRG_LPL: Life Technologies and Expression Analysis (LTEA) Assay for Lipoprotein lipase (LPL) using HepaRG (AID 2283515)
How it was run: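 LPL transcript levels quantified by TaqMan qRT-PCR against three housekeeping genes after 48 h chemical treatment of HepaRG cells. Eight-point half-log series from 100 uM in 0.5% DMSO, tested in duplicate; bidirectional fitting versus vehicle.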

[12] = read-out: MicroRNA 122 (MIR122), gene 406906; test: LTEA_HepaRG_MIR122: Life Technologies and Expression Analysis (LTEA) Assay for MicroRNA 122 (MIR122) using HepaRG (AID 2283516); also: the transcript read is the microRNA miR-122
How it was run: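 qRT-PCR read-out (TaqMan, Fluidigm array), normalized to three housekeeping genes; HepaRG cells dosed 48 h at 8 concentrations up to 100 uM in 0.5% DMSO, duplicate; gain or loss fitted against DMSO baseline.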

[13] = read-out: matrix metalloproteinase-10 (MMP10), MMP10 (gene 4319); test: LTEA_HepaRG_MMP10: Life Technologies and Expression Analysis (LTEA) Assay for matrix metalloproteinase-10 (MMP10) using HepaRG (AID 2283517)
How it was run: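 Expression measured by TaqMan qRT-PCR with ACTB/GAPDH/POLR2A normalisation after 48 h chemical exposure of HepaRG cells. Eight half-log concentrations, top 100 uM, 0.5% DMSO vehicle, duplicates; gain or loss fitted against vehicle.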

MYC, MYC (gene 4609) = test: LTEA_HepaRG_MYC: Life Technologies and Expression Analysis (LTEA) Assay for MYC using HepaRG (AID 2283518)
How it was run: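 Differentiated human HepaRG cells, plated 48 h then switched to serum-free induction medium, were exposed in duplicate for 48 h to 8-point half-log series up to 100 uM in 0.5% DMSO. MYC mRNA measured by qRT-PCR, normalized to ACTB/GAPDH/POLR2A.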

[14] = read-out: matrix metalloproteinase-3 (MMP3), MMP3 (gene 4314); test: LTEA_HepaRG_MMP3: Life Technologies and Expression Analysis (LTEA) Assay for matrix metalloproteinase-3 (MMP3) using HepaRG (AID 2283519)
How it was run: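 Fluidigm-based TaqMan qRT-PCR, normalized to ACTB, GAPDH and POLR2A and fitted bidirectionally versus 0.5% DMSO, measured transcript levels. Treatment: duplicate 48 h exposures of HepaRG cells, ~100,000/well, to eight half-log concentrations topping at 100 uM.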

[15] = read-out: Paternally Expressed 10 (PEG10), PEG10 (gene 23089); test: LTEA_HepaRG_PEG10: Life Technologies and Expression Analysis (LTEA) Assay for Paternally Expressed 10 (PEG10) using HepaRG (AID 2283520);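 as to AC50: PEG10 transcript by qRT-PCR normalised to ACTB GAPDH and POLR2A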
How it was run: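 qRT-PCR read-out: PEG10 mRNA normalised to three housekeeping genes, fitted bidirectionally against 0.5% DMSO vehicle. HepaRG cells received test chemicals for 48 h in serum-free induction medium, 8 points, top 100 uM, half-log steps.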

[16] = read-out: Protein phosphatase 2A (PPP2R4), PTPA (gene 5524); test: LTEA_HepaRG_PPP2R4: Life Technologies and Expression Analysis (LTEA) Assay for Protein phosphatase 2A (PPP2R4) using HepaRG (AID 2283522)
How it was run: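 HepaRG, 48 h exposure, 8-pt half-log series from 100 uM, 0.5% DMSO vehicle, duplicates. Readout: PPP2R4 mRNA, Fluidigm qRT-PCR, housekeeping-normalized. Bidirectional curve fit vs DMSO baseline.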

[17] = read-out: Phosphatase and tensin (PTEN), PTEN (gene 5728); test: LTEA_HepaRG_PTEN: Life Technologies and Expression Analysis (LTEA) Assay for Phosphatase and tensin (PTEN) using HepaRG (AID 2283523)
How it was run: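 Read-out: TaqMan qRT-PCR of PTEN transcript, normalized to three housekeeping genes, fitted in both directions against 0.5% DMSO. Differentiated human HepaRG cultures received chemicals for 48 h, eight-point half-log series topping at 100 uM.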

[18] = read-out: Nuclear factor NF-kappa-B p105 subunit (Homo sapiens) (UniProt P19838); test: LTEA_HepaRG_NFKB1: Life Technologies and Expression Analysis (LTEA) Assay for Nuclear Factor Kappa B Subunit 1 (NFKB1) using HepaRG (AID 2283521);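 also: TaqMan qRT-PCR transcript normalised to ACTB GAPDH and POLR2A housekeeping genes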
How it was run: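 Human HepaRG cells receive eight half-log concentrations, highest 100 uM, for 48 h. NFKB1 expression is then quantified by qRT-PCR and analysed for up- or down-regulation relative to 0.5% DMSO vehicle.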

Measured: AC50

Nuclear factor NF-kappa-B p105 subunit (Homo sapiens), sequence (P19838 whole entry, looked up): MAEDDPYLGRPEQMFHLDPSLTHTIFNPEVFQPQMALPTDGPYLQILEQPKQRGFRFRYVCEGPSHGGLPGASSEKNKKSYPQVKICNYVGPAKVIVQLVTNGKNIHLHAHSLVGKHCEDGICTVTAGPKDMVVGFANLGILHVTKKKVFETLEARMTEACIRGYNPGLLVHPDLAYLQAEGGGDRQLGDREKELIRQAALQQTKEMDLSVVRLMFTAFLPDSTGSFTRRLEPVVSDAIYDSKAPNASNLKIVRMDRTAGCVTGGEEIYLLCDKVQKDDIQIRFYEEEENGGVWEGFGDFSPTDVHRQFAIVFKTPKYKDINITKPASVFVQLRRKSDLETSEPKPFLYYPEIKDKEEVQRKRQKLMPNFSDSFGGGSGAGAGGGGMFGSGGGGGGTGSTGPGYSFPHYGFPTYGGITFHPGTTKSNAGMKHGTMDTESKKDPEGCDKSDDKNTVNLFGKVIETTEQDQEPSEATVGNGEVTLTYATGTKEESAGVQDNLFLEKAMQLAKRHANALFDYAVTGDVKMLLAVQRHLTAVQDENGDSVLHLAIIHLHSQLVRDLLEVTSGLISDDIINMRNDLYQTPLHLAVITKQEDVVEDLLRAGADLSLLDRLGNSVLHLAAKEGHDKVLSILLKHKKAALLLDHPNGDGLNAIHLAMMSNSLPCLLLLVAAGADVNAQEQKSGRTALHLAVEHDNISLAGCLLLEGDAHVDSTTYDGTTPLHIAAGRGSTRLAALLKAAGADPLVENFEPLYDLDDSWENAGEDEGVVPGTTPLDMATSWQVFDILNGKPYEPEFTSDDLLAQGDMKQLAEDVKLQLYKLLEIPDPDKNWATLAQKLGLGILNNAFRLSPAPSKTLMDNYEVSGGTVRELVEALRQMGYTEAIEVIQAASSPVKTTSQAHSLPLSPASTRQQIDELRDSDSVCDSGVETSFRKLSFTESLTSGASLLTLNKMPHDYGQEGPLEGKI

CCCc1ccccc1
inactive: [1] | HGF (gene 3082) | [2] | [3] | [4] | [5] | [6] | [7] | [8] | [9] | [10] | [11] | [12] | [13] | MYC, MYC (gene 4609) | [14] | [15] | [16] | [17]

CNC(C)=O
inactive: [1] | HGF (gene 3082) | [2] | [3] | [4] | [5] | [6] | [7] | [8] | [9] | [10] | [11] | [12] | [13] | MYC, MYC (gene 4609) | [14] | [15] | [16] | [17]

OCCNCCO
inactive: HGF (gene 3082) | [2] | [3] | [4] | [5] | [6] | [7] | [9] | [10] | [11] | [12] | [13] | MYC, MYC (gene 4609) | [14] | [15] | [16] | [17]
active: [1] 75 µM | [8] 50 µM

c1ccc(C(O[C@@H]2CCCN(CCc3ccc4c(c3)OCO4)C2)c2ccccc2)cc1
inactive: [5] | [6] | [7] | [9] | [11] | [13]
active: [1] 80.8 µM | HGF (gene 3082) 50 µM | [2] 58 µM | [3] 85.3 µM | [4] 86.9 µM | [8] 40.3 µM | [10] 76.5 µM | [12] 69.7 µM | MYC, MYC (gene 4609) 83.4 µM | [14] 25.2 µM | [15] 13.1 µM | [16] 50 µM | [17] 79.6 µM

CCCCCCCC1CCC(=O)O1 (stereo unspecified)
inactive: [1] | [2] | [3] | [4] | [5] | [6] | [7] | [8] | [9] | [10] | [11] | [12] | [13] | MYC, MYC (gene 4609) | [14] | [15] | [16] | [17]

CCCCCCCCCC
inactive: [1] | HGF (gene 3082) | [2] | [3] | [4] | [5] | [6] | [7] | [8] | [9] | [10] | [11] | [12] | [13] | MYC, MYC (gene 4609) | [14] | [15] | [18] | [16] | [17]

OCC(CO)(CO)CO
inactive: [1] | HGF (gene 3082) | [2] | [3] | [4] | [5] | [6] | [7] | [8] | [9] | [10] | [11] | [12] | [13] | MYC, MYC (gene 4609) | [14] | [15] | [16] | [17]

CCCCCCCCN(C)C
inactive: [1] | HGF (gene 3082) | [2] | [3] | [4] | [5] | [6] | [7] | [8] | [9] | [10] | [11] | [12] | [13] | MYC, MYC (gene 4609) | [14] | [15] | [16] | [17]

O=S1(=O)CCCO1
inactive: [1] | HGF (gene 3082) | [2] | [3] | [4] | [5] | [6] | [7] | [8] | [9] | [10] | [11] | [12] | [13] | MYC, MYC (gene 4609) | [14] | [15] | [16] | [17]
